# Measured values from PubChem BioAssay AID686978 (National Center for Advancing Translational Sciences (NCATS), 2013).
# Values joined by “and” are separate entries in the source; they are usually repeats but may differ in a detail not shown here. Equal entries are not always repeated. Out of some 420,000 compounds screened, about 64,000 (15%) were called active. About 27% were inconclusive and are not listed. Only a sample is shown. Values without a mark were called inactive. The call rests on the fitted dose curve; in most records, active means well fitted inhibition curve with a large enough effect; inconclusive means small, poorly fitted or top-dose-only effect; inactive means flat fitted curve, though single readings scatter.
# Assay: qHTS for Inhibitors of human tyrosyl-DNA phosphodiesterase 1 (TDP1): qHTS in cells in absence of CPT; further: nearly all actives have a fitted effect of over 55% in size
# Settings: DT40 Tdp1-/- hTDP1 cells, no CPT, ATP luminescence, 48 h; activity change, negative = growth inhibition: at 46.2 µM (top of the series)
# Method in brief: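 Growth of hTDP1-complemented DT40 Tdp1-knockout cells is measured by ATP luminescence after at least 48 hr compound exposure at 37 °C, with DMSO substituting for the 20 nM CPT used in the parallel screen.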
# On the % scale 0 is the no-effect control and ±100 the full control effect; potency means the concentration at half of the fitted maximal effect.
Structure (SMILES),"activity change, negative = growth inhibition",Potency
O=C(CC(NCc1cccnc1)C(=O)O)Nc1ccc(O)cc1 (configuration not stated),-3.74%,
CNc1nnc(-c2ccco2)s1,-0.333%,
O=C(O)CC1S/C(=N\N=C/c2ccccc2O)N(c2ccc(O)cc2)C1=O (configuration not stated),-0.385%,
COc1cc(N=Cc2c(O)c3ccccc3oc2=O)c(OC)cc1Cl,-26.2%,
COc1ccc(NC(=O)C/C(C)=N/NC(=O)c2cnccn2)cc1Cl,2.04%,
CCOC(=O)CC1=CC(=O)Nc2ccccc2N1,-11.6%,
Cc1ccccc1-c1nc(C#N)c(NCc2ccco2)o1,-18.2%,
Cc1[nH]nc(SCC(=O)NCC(C)C)c1[N+](=O)[O-],-4.36%,
Cn1cccc1C1(C(F)(F)F)NCCNC1=O (configuration not stated),2.55%,
O=C(Cn1nnc(N2CCCCC2)n1)c1ccc(Cl)c(Cl)c1,-10.8%,
CN(Cc1ccco1)c1ncncc1-c1ccoc1,-6.14%,
O=C(C[n+]1cc(-c2ccc(Cl)c(Cl)c2)n2c1CCC2)c1cccs1,,18.4 µM (active)
Cc1ccc(C(=O)CCC(=O)N(C)CC(=O)Nc2c(Cl)cccc2Cl)cc1,-20.5%,
COc1ccccc1CNC(=O)CCCN1C(=O)NC2(CCCC2)C1=O,-6.56%,
O=S(=O)(Nc1cc(S(=O)(=O)N2CCOCC2)ccc1N1CCCC1)c1cccs1,-19.9%,
Cc1cccc(N2CCN(c3ccc(C(N)=O)cc3[N+](=O)[O-])CC2)c1C,-4.39%,
O=C(COc1ccccc1F)NC1CC1,-12.3%,
O=C(CCc1ccccc1)NCc1cccnc1,-13.8%,
CCCCNCc1ccc(SC)cc1,-13.6%,
COc1ncnc2c1ncn2CCCNCCN1CCOCC1,12.5%,
CC1CCN(C(=O)C2CCN(S(=O)(=O)N3CCC4(CC3)OCCO4)CC2)CC1,-11.6%,
Cc1cccc(N=C2SC(C)CN2C(=O)CN2C(=O)NC3(CCCC3)C2=O)c1 (configuration not stated),-6.89%,
Cc1cc(C)nc(NC(=O)C(C)N2C(=O)c3ccccc3C2=O)n1 (configuration not stated),-11.5%,
Cc1nnc(C(=O)NC(C)(C)c2nc(C(=O)NCc3ccc(F)cc3)c(O)c(=O)n2C)o1,-28.7%,
CSCCC(NC(=O)COc1ccccc1)C(=O)Nc1ccc(C)cc1 (configuration not stated),-28.3%,
O=S1(=O)CC(N2CCSCC2)CN1Cc1cn(Cc2cccc(Cl)c2)nn1 (configuration not stated),-18.3%,

Structure (SMILES),"activity change, negative = growth inhibition",Potency
Cc1c(C=O)n(C)n(-c2ccccc2)c1=O,-0.628%,
CC(C)(C)NC(=O)CN1CCC(NC(=O)C23CC4CC(CC(C4)C2)C3)CC1,-4.57%,
O=S1(=O)CCN(C2CCCCCCCCCCC2)CC1,,20.6 µM (active)
CSc1sc(C)cc1C1C(C#N)=C(N)N(c2cccnc2)C2=C1C(=O)CCC2 (configuration not stated),,11.6 µM (active)
CCOC(=O)c1ccccc1NC(=O)COC(=O)CCC(=O)N1CCOCC1,-1.44%,
CC1(C)Cc2cccc(OCC(N)=O)c2O1,8.49%,
CCCOC1CCCN(Cc2cn(C)nc2-c2ccccc2F)C1 (configuration not stated),-22.2%,
CCC(=O)c1ccc(OCC(O)CN2C(=O)NC(C)(C)C2=O)cc1 (configuration not stated),5.76%,
CCOc1ccc(Nc2ncnc3scc(-c4ccc(OC)cc4)c23)cc1,,18.4 µM (active)
CC(CNS(=O)(=O)c1ccc(Br)cc1)CN(C)C (configuration not stated),-28.4%,
Cc1ccc(C)c(NC2=NCC(=O)N2c2ccc3c(c2)OCCO3)c1,-0.0277%,
Cc1ccccc1NC(=O)C1CCN(C(=O)NC2CCCCC2)CC1,-4.82%,
COc1ccc2c(c1)N(C)/C(=C1/SC(=S)N(NC(C)=O)C1=O)S2,0%,
Cc1ccc(-c2ccc(CN3C(C)C(=O)N(Cc4cn(CCC5OCCCO5)nn4)CCS3(=O)=O)cc2)cc1 (configuration not stated),,23.1 µM (active)
O=C(Nc1nnc(COc2ccccc2)s1)Nc1ccccc1F,-18.9%,
COc1ccc(-n2nc(C(=O)NCCc3ccc(Cl)cc3)c3c4ccccc4n(C)c3c2=O)cc1Cl,,13 µM (active)
O=C(CSc1ccc(-c2ccc(-n3cccn3)cc2)nn1)Nc1ccc([N+](=O)[O-])cc1,-3.72%,
Cn1c(N)c(C(=O)COC(=O)COc2ccc(Cl)cc2)c(=O)n(C)c1=O,-19%,
CC(C)(C)NC(=O)COC(=O)c1cc(Cl)ccc1[N+](=O)[O-],-16.1%,
CCNC(=O)Cn1nc(C)n2c(cc3c(OC)cccc32)c1=O,-15%,
Cc1nnc(SCC(N)=O)n1CC1CCCO1 (configuration not stated),-19.1%,
CCN(CC)C(=O)CSc1nnc(C2CCCCC2)o1,0.286%,
O=C(COc1ccc(Cl)cc1[N+](=O)[O-])N1CCCCC1,-16.3%,
Nc1nc(C23CC4CC(CC(C4)C2)C3)cs1,-15.4%,
CC(=O)Nc1cc(C(=O)O)ccc1S(=O)(=O)c1ccc(Cl)cc1,-8.93%,
O=C(NCCc1c[nH]c2ccc(Cl)cc12)c1ccc([N+](=O)[O-])cc1,,inactive

Structure (SMILES),"activity change, negative = growth inhibition",Potency
CCOC(=O)C(C(=O)OCC)C(C#N)c1ccccc1 (configuration not stated),-14.2%,
CCOCC(=O)Nc1cc(OC)c(Cl)cc1OC,-4.91%,
C=CS(=O)c1sc(Cl)c(N2CCOCC2)c1[N+](=O)[O-] (configuration not stated),,1.03 µM (active)
O=C(NC(=S)Nc1ccc(Cl)c(C(=O)O)c1)c1cncc(Br)c1,24.7%,
O=c1[nH]c2ccccc2n2c(-c3ccccc3)nnc12,,18.4 µM (active) and 11.2 µM (active)
O=C(NC1CC(=O)N(c2ccc(F)cc2)C1)C1CCCCC1 (configuration not stated),-0.378%,
CCCCCn1nnnc1-c1nc2cc3ccccc3cc2[nH]c1=O,,2.59 µM (active)
CCOC(=O)C1CCN(Cc2nnc(-c3cccc(Br)c3)o2)CC1,-4.65%,
c1nc(COc2nsnc2N2CCOCC2)cs1,-13.8%,
C=CC(COCc1ccccc1)N(CC(=O)OC)S(=O)(=O)c1cc(Br)ccc1OC (configuration not stated),,25.9 µM (active)
CN1CCN(C2(CNC(=O)COc3ccc(C(C)(C)C)cc3)CCCCC2)CC1,,18.4 µM (active)
CCCNS(=O)(=O)c1ccc(CCC(=O)NCc2cccnc2)cc1,-2.63%,
CCOC(=O)c1c(C)oc(C)c(C(=O)OCC)c1=O,2.36%,
CC1(C)CC(=O)C2=C(C1)N=C1SCCC(=O)N1C2c1ccc(C(F)(F)F)cc1 (configuration not stated),-20.3%,
COc1cccc(C(=O)N2CCCC(CCC(=O)NCc3ccc(F)c(F)c3)C2)c1 (configuration not stated),-58.6%,
Cc1cc(C)c(S(=O)(=O)c2cc(F)ccc2C)c(=O)[nH]1,-0.186%,
O=C(Nc1ccc(Cl)c(Cl)c1)N1CC=C(c2ccccc2)CC1,,20.6 µM (active)
CCc1ccc(OCCCn2c(CCCNC(=O)C3CCCCC3)nc3ccccc32)cc1,,4.47 µM (active)
Cc1ccc(S(=O)(=O)NCC(=O)N2CCOCCOCCOCCOCC2)cc1,-0.131%,
COc1ccccc1N1CCN(c2ncnc3sc(C)c(-c4ccccc4)c23)CC1,,inactive
O=C(NC1CCCCC1)C1CCC(CNS(=O)(=O)c2ccccc2)CC1 (configuration not stated),1.01%,
COc1ccccc1NC(=O)CCC(=O)N1CC(C)Oc2ccc(C)cc21 (configuration not stated),,16.4 µM (active)
COc1ccc(-n2c(O)c(C=NCC(c3ccco3)N3CCCC3)c3ccccc3c2=O)cc1OC (configuration not stated),-12.9%,
Cc1cccc2cc(CN(C(=O)c3cccs3)c3ccccc3)c(=O)[nH]c12,-20.8%,
CN(C)C(=O)CCc1ccc2c3c([nH]c2c1)[C@]1(C)[C@@H](C(=O)N2CCCCC2)C[C@H](CC(=O)NCCC2=CCCCC2)C(=O)N1CC3,,16.4 µM (active)
COc1ccc(-n2cnnc2SCC(=O)Nc2cccc(S(N)(=O)=O)c2)cc1,4.46%,

Structure (SMILES),"activity change, negative = growth inhibition",Potency
c1csc(-c2nnc(COc3ccc4c(c3)OCO4)o2)c1,0.933%,
CCCCCCc1cc2cc(-c3nnc(-c4ccccc4)o3)c(=O)oc2cc1O,,20.6 µM (active)
COc1ccc(-c2nc3c(c(SCC(=O)Nc4ccc(C(=O)O)cc4)n2)Cc2ccccc2O3)cc1,-7.92%,
CS(=O)(=O)Nc1ccccc1N=C(c1ccccc1)c1ccccc1,-23.1%,
O=C(CCc1ccccc1Cl)Nc1ccc(S(=O)(=O)Nc2nccs2)cc1,-3.57%,
CCOc1ccc(C(=O)Nc2cccc(SC)c2)cc1,,9.2 µM (active)
COc1ccc(-c2ccc(CN3C(CC(C)C)C(=O)N(Cc4cn(CC5CCCCC5)nn4)CCS3(=O)=O)cc2)cc1 (configuration not stated),,9.2 µM (active)
CCC12CN3CC(CC)(CN(C1)C31C(=O)N(C)c3ccc(C)cc31)C2=O (configuration not stated),-22.5%,
O=C(NCc1cccs1)C1CCN(S(=O)(=O)c2ccc3c(c2)OCCO3)CC1,-23.7%,
CC(/C=C/c1ccccc1)=N\NC(=O)C1CC1(C)c1ccccc1 (configuration not stated),,18.4 µM (active)
CC1CN(Cc2ccco2)C(=S)N(c2ccccc2)C1=O (configuration not stated),-2.45%,
COc1ccc(S(=O)(=O)NCCCCOc2ccc(Cl)cc2)cc1,,2.06 µM (active)
CC(C)C[C@H](NC(=O)C1CC(=O)N(c2ccc3c(c2)OCCO3)C1)C(=O)NC1CCCC1 (some centres not stated),7.04%,
CCOc1ccc(S(=O)(=O)N2CCC(C(=O)OCc3ccc(OC)cc3)CC2)cc1,-10.8%,
CN1CCN(Cc2nc3cc(NC(=O)COc4ccc([N+](=O)[O-])cc4)ccc3n2C)CC1,17.7%,
COc1ccc2[nH]cc(CCN3C(=O)c4ccc(C(=O)O)cc4C3=O)c2c1,-14.5%,
N[C@@H](C(=O)O)c1ccc(P(=O)(O)O)cc1,-0.85%,
O=C(O)c1ccc(N=NN2CCOCC2)cc1,-15.9%,
O=C(Nc1ccccc1Cl)N1CCN(c2ccc3nncn3n2)CC1,-5.61%,
CCc1ccc(NC(=O)NC(C)c2ccc3c(c2)OCO3)cc1 (configuration not stated),-4.68%,
COc1ccccc1NS(=O)(=O)c1ccc(C)c(C(=O)NCC(c2ccco2)N(C)C)c1 (configuration not stated),6.61%,
Cc1cc(Cl)c(S(=O)(=O)NCc2cccnc2)cc1OCC(N)=O,-3.14%,
COc1ccccc1NC(=O)c1sc2nc(C)c(C(=O)Nc3ccc(Cl)cc3)c(-c3ccc(Br)cc3)c2c1N,,16.4 µM (active)
Cc1cccc(C)c1NC(=O)NC1=CCCN1C,-1.42%,
